Assay results from PubChem BioAssay.
For some of these results: Measured potencies and affinities stand elsewhere. Calls of active or inactive are those of the source. Unless noted, how the calls were made is not given here.

Assays:
[1] = antimalarial activity against Dd2 strain (AID 2302;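 active means growth inhibition above 50% at the single 2 µM test dose, taken to imply half-maximal potency below 2 µM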;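 further: 0% = DMSO untreated growth and 100% = chloroquine plus artemisinin killed control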); conditions: P. falciparum Dd2 in RBCs, LDH growth readout, 72 h; at 2 µM; active compounds read high
[2] = human hepatoma cell viability loss – ATP luminescence, cytotoxicity control for P. falciparum antimalarial project, primary screen (AID 2303;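 active means inhibition above 50%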;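 further: 0% = DMSO wells and 100% = digitonin-killed cells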); conditions: HepG2 viability, 24-48 h, at 10 µM, active compounds read high
[3] = target: L-lactate dehydrogenase (Plasmodium falciparum (isolate CDC / Honduras)) (UniProt Q27743); test: PfLDH activity inhibition – cell lysate, 3D7 strain, counter-screen for P. falciparum growth inhibition project (AID 2304);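 further: 0% = vehicle and 100% = reference inhibitor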; conditions: P. falciparum 3D7 crude extract, LDH APAD/NBT absorbance; at 2 µM; active compounds read high
Chain of L-lactate dehydrogenase (Plasmodium falciparum (isolate CDC / Honduras)) (Q27743 whole entry, looked up): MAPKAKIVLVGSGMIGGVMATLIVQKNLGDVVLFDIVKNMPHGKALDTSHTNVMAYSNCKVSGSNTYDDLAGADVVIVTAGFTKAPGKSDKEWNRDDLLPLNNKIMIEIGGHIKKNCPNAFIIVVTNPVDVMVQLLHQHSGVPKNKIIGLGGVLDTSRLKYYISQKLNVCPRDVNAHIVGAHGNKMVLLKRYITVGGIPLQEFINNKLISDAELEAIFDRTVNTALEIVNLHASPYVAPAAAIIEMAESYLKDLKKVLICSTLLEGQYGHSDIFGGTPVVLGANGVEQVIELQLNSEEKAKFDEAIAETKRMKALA

[4] = inhibition of 3D7 malaria parasite growth – strain 3D7 (AID 2306);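 further: 0% = DMSO wells and 100% = chloroquine plus artemisinin control wells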; conditions: P. falciparum 3D7 erythrocytic growth, LDH absorbance, 72 h; at 2 µM; active compounds read high
[5] = target: Calcium-dependent protein kinase 1 (Plasmodium falciparum (isolate 3D7)) (UniProt P62344); test: PfCDPK1 kinase inhibitors, biochemical, TCAMS library (AID 1159585; cut-off not given, nearly all actives have IC50 up to about 0.98 µM;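 further: inhibitors leave more ATP so luminescence rises with inhibition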); conditions: recombinant PfCDPK1, Kinase-Glo ATP depletion luminescence
Chain of Calcium-dependent protein kinase 1 (Plasmodium falciparum (isolate 3D7)) (P62344 whole entry, looked up): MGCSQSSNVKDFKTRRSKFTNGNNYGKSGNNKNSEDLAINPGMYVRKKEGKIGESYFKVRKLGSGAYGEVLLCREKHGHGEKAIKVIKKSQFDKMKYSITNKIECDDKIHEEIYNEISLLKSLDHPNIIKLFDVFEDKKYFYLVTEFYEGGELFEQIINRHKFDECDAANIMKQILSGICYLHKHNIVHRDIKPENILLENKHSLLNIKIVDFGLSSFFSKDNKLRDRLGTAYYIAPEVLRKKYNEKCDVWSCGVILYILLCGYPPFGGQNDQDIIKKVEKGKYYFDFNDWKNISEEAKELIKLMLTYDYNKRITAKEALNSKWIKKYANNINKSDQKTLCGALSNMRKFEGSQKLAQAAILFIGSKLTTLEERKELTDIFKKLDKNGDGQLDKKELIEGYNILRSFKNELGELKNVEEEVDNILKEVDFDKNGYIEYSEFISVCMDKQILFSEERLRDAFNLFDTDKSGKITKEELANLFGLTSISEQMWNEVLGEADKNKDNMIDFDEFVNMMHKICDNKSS

[6] = target: Plasmodium falciparum protein kinase 6 (PK6, PF3D7_1337100) (UniProt Q8IDW1); test: PfPK6 kinase inhibitors, biochemical, TCAMS library (AID 1159586); conditions: recombinant PfPK6, Kinase-Glo ATP depletion luminescence
Chain of Plasmodium falciparum protein kinase 6 (PK6, PF3D7_1337100) (Q8IDW1 1-305): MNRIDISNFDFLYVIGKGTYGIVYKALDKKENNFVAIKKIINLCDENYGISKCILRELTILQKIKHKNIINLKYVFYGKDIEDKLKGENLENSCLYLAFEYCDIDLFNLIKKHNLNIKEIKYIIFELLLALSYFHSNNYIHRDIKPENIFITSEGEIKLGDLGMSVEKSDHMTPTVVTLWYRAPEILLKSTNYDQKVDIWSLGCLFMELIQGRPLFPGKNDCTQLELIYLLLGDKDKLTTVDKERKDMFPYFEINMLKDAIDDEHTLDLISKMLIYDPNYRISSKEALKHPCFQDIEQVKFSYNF

[7] = target: Protein kinase 7 (PK7), Plasmodium falciparum 3D7 (PF3D7_0213400) (UniProt Q7YTF7); test: inhibition of Plasmodium PK7 catalytic activity – biochemical, TCAMS antimalarial set, Kinase-Glo luminescence (AID 1159587); conditions: recombinant PfPK7, Kinase-Glo ATP depletion luminescence
Chain of Protein kinase 7 (PK7), Plasmodium falciparum 3D7 (PF3D7_0213400) (Q7YTF7 1-343): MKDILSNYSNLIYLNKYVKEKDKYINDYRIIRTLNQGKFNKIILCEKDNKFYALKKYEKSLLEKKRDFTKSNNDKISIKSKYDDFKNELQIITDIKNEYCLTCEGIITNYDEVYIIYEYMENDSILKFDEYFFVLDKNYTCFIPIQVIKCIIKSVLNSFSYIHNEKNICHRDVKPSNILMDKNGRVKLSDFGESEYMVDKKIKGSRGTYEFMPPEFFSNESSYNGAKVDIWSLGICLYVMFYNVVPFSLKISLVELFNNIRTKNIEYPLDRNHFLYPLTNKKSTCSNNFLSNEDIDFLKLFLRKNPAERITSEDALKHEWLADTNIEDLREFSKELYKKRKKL

[8] = target: Calcium-dependent protein kinase 4 (Plasmodium falciparum (isolate 3D7)) (UniProt Q8IBS5); test: PfCDPK4 kinase inhibitors, biochemical, TCAMS library (AID 1159588; cut-off not given, nearly all actives have IC50 up to about 0.91 µM); conditions: recombinant PfCDPK4, Kinase-Glo ATP depletion luminescence
Chain of Calcium-dependent protein kinase 4 (Plasmodium falciparum (isolate 3D7)) (Q8IBS5 whole entry, looked up): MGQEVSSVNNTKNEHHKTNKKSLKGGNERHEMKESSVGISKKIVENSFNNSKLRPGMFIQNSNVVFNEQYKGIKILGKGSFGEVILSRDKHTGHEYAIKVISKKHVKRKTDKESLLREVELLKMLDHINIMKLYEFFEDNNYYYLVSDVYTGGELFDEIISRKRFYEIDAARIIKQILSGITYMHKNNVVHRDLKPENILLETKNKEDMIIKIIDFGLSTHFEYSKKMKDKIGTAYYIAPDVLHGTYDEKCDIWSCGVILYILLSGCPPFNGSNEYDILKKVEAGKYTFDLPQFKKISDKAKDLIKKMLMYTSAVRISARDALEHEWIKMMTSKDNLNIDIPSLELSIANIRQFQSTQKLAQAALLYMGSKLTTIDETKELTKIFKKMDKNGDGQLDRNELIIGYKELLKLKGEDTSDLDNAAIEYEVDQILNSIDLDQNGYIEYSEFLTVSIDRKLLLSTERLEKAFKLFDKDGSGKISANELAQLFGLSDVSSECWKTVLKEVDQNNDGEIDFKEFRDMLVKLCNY

Cc1cc(NC(=O)Nc2ccc3sccc3c2)c2ccccc2n1
active: growth inhibition [1] 57% | growth inhibition [4] 99%
inactive: inhibition [2] 41% | inhibition [3] 0% | outcome [5] | outcome [6] | outcome [7] | outcome [8]

CCC(=O)Oc1ccc(NC(=O)c2cccc(OC)c2)cc1
active: growth inhibition [4] 98%
inactive: growth inhibition [1] 3% | inhibition [2] 17% | inhibition [3] 6% | outcome [5] | outcome [6] | outcome [7] | outcome [8]

COc1cc(OC)nc(-c2cccc(NC(=O)c3ccc4c(=O)n(CCN5CCCCC5)cnc4c3)c2)n1
active: growth inhibition [1] 86% | growth inhibition [4] 100%
inactive: inhibition [2] 11% | inhibition [3] -1% | outcome [5] | outcome [6] | outcome [7] | outcome [8]

CCc1cc(NC(=O)Nc2ccnc3ccccc23)ccc1OC
active: growth inhibition [4] 85%
inactive: growth inhibition [1] 24% | inhibition [2] -6% | inhibition [3] 2% | outcome [5] | outcome [6] | outcome [7] | outcome [8]

C[C@@H](N=C(Nc1ccc(C#N)cc1O)Nc1ccccc1Cl)c1ccc(Br)cc1
inactive: inhibition [2] 33% | inhibition [3] 0% | outcome [5] | outcome [6] | outcome [7] | outcome [8]
active: growth inhibition [1] 70% | growth inhibition [4] 98%

CSCCCN1CCC(O)(c2ccc3oc(C(=O)Nc4ccc5sc(C)nc5c4)cc3c2)CC1
active: growth inhibition [1] 69% | growth inhibition [4] 101%
inactive: inhibition [2] 10% | inhibition [3] 4% | outcome [5] | outcome [6] | outcome [7] | outcome [8]

O=C(Nc1ccc(Br)cc1)N(CCN1CCOCC1)CC(O)COCc1ccc(Cl)c(Cl)c1 (stereo not drawn)
active: growth inhibition [1] 52% | growth inhibition [4] 94%
inactive: inhibition [2] 16% | inhibition [3] -5% | outcome [5] | outcome [6] | outcome [7] | outcome [8]

Oc1ccc(Br)cc1C(O)CNCc1ccccc1OCc1ccccc1 (stereo not drawn)
active: growth inhibition [1] 100% | growth inhibition [4] 101%
inactive: inhibition [2] 25% | inhibition [3] 4% | outcome [5] | outcome [6] | outcome [7] | outcome [8]

CC(C)Sc1nc2c(c(=O)n1CCc1ccccc1)C1(CCCCC1)Cc1ccccc1-2
inactive: growth inhibition [1] 5% | inhibition [2] 8% | inhibition [3] 1% | outcome [5] | outcome [6] | outcome [7] | outcome [8]
active: growth inhibition [4] 92%

O=[N+]([O-])c1cccc(-c2nc(-c3ccc(Br)cc3)[nH]c2-c2ccc(Br)cc2)c1
active: growth inhibition [4] 99%
inactive: growth inhibition [1] 44% | inhibition [2] 6% | inhibition [3] 2% | outcome [5] | outcome [6] | outcome [7] | outcome [8]

CCNc1cc(C(=O)N[C@@H](Cc2ccccc2)[C@H](O)CNCc2cccc(OC)c2C)cc(N2CCCCS2(=O)=O)c1
active: growth inhibition [1] 98% | growth inhibition [4] 97%
inactive: inhibition [2] 8% | inhibition [3] -1% | outcome [5] | outcome [6] | outcome [7] | outcome [8]

CC1CN(Cc2ccc(-c3ccc(-c4nc5ccc(F)cc5[nH]4)cc3)cc2)CC(C)O1 (stereo not drawn)
inactive: inhibition [2] 40% | inhibition [3] -1% | outcome [5] | outcome [6] | outcome [7] | outcome [8]
active: growth inhibition [1] 93% | growth inhibition [4] 96%

O=C(NCc1ccc(F)cc1)Nc1ccc(-c2ccc(-c3nc4ccccc4[nH]3)cc2)cc1
active: growth inhibition [1] 98% | growth inhibition [4] 101%
inactive: inhibition [2] 43% | inhibition [3] 4% | outcome [5] | outcome [6] | outcome [7] | outcome [8]

O=S(=O)(Nc1cc2c(cc1OCCCN1CCCCC1)CCNCC2)c1ccc(-c2ccc(Cl)cc2)cc1
active: inhibition [2] 77% | growth inhibition [4] 100%
inactive: growth inhibition [1] 19% | inhibition [3] 2% | outcome [5] | outcome [6] | outcome [7] | outcome [8]

COC(=O)c1cc(C(O)CNC(C)CCc2cccc(F)c2)ccc1O (stereo not drawn)
active: growth inhibition [1] 77% | growth inhibition [4] 94%
inactive: inhibition [2] 38% | inhibition [3] -2% | outcome [5] | outcome [6] | outcome [7] | outcome [8]

CC(C)c1ccc(NC(=O)c2cccc(CN3CCCN(CC4CCCCC4)CC3)c2)cc1
active: growth inhibition [1] 59% | inhibition [2] 62% | growth inhibition [4] 85%
inactive: inhibition [3] 2% | outcome [5] | outcome [6] | outcome [7] | outcome [8]

O=C(CCNc1ccnc(NCCc2ccc(F)cc2)n1)Nc1ccccc1
inactive: growth inhibition [1] 10% | inhibition [2] 9% | inhibition [3] -4% | outcome [5] | outcome [6] | outcome [7] | outcome [8]
active: growth inhibition [4] 95%

CN1CCCN(c2ccnc3cc4c(cc23)N(C(=O)c2ccc(Cl)c(Cl)c2)CC4)CC1
active: growth inhibition [1] 73% | growth inhibition [4] 101%
inactive: inhibition [2] 20% | inhibition [3] 2% | outcome [5] | outcome [6] | outcome [7] | outcome [8]

COc1cc(-c2cnc(N)c(-c3nc4ccccc4[nH]3)c2)cc(OC)c1OC
inactive: inhibition [3] 7% | outcome [5] | outcome [6] | outcome [7] | outcome [8]
active: growth inhibition [1] 57% | inhibition [2] 59% | growth inhibition [4] 101%

CC(=O)Nc1ccc(C(=O)Nc2cccc(-c3cccc(-c4nc5ccccc5[nH]4)c3)c2)cn1
inactive: inhibition [2] 3% | inhibition [3] -2% | outcome [5] | outcome [6] | outcome [7] | outcome [8]
active: growth inhibition [1] 100% | growth inhibition [4] 101%

NC1=NC2(CCCCC2)N(OCCCOc2cc(Cl)c(Cl)cc2Cl)C(N)=N1
inactive: inhibition [3] -11% | outcome [5] | outcome [6] | outcome [7] | outcome [8]
active: growth inhibition [1] 98% | inhibition [2] 62% | growth inhibition [4] 94%

c1ccc(CCNc2nc(NCC(c3ccccc3)c3ccccc3)c3[nH]cnc3n2)cc1
inactive: inhibition [2] 9% | inhibition [3] -1% | outcome [5] | outcome [6] | outcome [7] | outcome [8]
active: growth inhibition [1] 95% | growth inhibition [4] 100%

O=C(Nc1ccc2c(c1)CCC2)N[C@H]1CCN(Cc2ccc(OCCCN3CCCCC3)cc2)C1
active: growth inhibition [4] 96%
inactive: growth inhibition [1] -2% | inhibition [2] 9% | inhibition [3] -2% | outcome [5] | outcome [6] | outcome [7] | outcome [8]

CC(=O)Nc1ccc(C(=O)Nc2cccc(-c3ccc(-c4nc5c(C)cccc5[nH]4)cc3)c2)cn1
inactive: inhibition [2] 25% | inhibition [3] 4% | outcome [5] | outcome [6] | outcome [7] | outcome [8]
active: growth inhibition [1] 94% | growth inhibition [4] 100%

Oc1ccc(Cl)cc1Nc1nc(C(F)(F)F)nc2ccccc12
active: growth inhibition [1] 63% | growth inhibition [4] 86%
inactive: inhibition [2] 16% | inhibition [3] 5% | outcome [5] | outcome [6] | outcome [7] | outcome [8]

COc1cc(N)c(Cl)cc1C(=O)NCC1CCN(c2nc(C)cc(C)n2)CC1
inactive: inhibition [2] -6% | inhibition [3] 4% | outcome [5] | outcome [6] | outcome [7] | outcome [8]
active: growth inhibition [1] 95% | growth inhibition [4] 96%

Cc1cn(CC(=O)Nc2cccc(-c3cccc(-c4nc5c(C)cccc5[nH]4)c3)c2)c(=O)[nH]c1=O
inactive: inhibition [2] 2% | inhibition [3] 5% | outcome [5] | outcome [6] | outcome [7] | outcome [8]
active: growth inhibition [1] 100% | growth inhibition [4] 100%

CCn1c2ccccc2c2cc(C=NNc3cc(C)nc4ccccc34)ccc21
inactive: inhibition [2] 19% | inhibition [3] -2% | outcome [5] | outcome [6] | outcome [7] | outcome [8]
active: growth inhibition [1] 97% | growth inhibition [4] 102%

Cc1cccc2[nH]c(-c3cccc(-c4ccc(NC(=O)C(C)(C)c5ccccn5)cc4)c3)nc12
active: growth inhibition [4] 97%
inactive: growth inhibition [1] 4% | inhibition [2] -3% | inhibition [3] -1% | outcome [5] | outcome [6] | outcome [7] | outcome [8]

COc1cc(C)nc2ccc(NC(=O)Nc3cccc4ccccc34)cc12
inactive: growth inhibition [1] 48% | inhibition [2] 27% | inhibition [3] -3% | outcome [5] | outcome [6] | outcome [7] | outcome [8]
active: growth inhibition [4] 91%

Cc1ccc(-c2ccn(Cc3ccc(OCc4ccccc4)cc3)n2)cn1 (tested in a mixture with another compound)
inactive: inhibition [2] 1% | inhibition [3] -3% | outcome [5] | outcome [6] | outcome [7] | outcome [8]
active: growth inhibition [1] 92% | growth inhibition [4] 93%

Cc1cccc2[nH]c(-c3cccc(-c4cccc(CNCc5ccc(S(C)(=O)=O)cc5)c4)c3)nc12
inactive: inhibition [2] 13% | inhibition [3] 0% | outcome [5] | outcome [6] | outcome [7] | outcome [8]
active: growth inhibition [1] 66% | growth inhibition [4] 100%

CCCCSc1ccc2nc(-c3c[nH]c4ccc(C#N)cc34)cn2c1
inactive: growth inhibition [1] 37% | inhibition [2] 3% | inhibition [3] 3% | outcome [5] | outcome [6] | outcome [7] | outcome [8]
active: growth inhibition [4] 94%

Cc1nc(-c2cccc(C(=O)NC3CCC(CCN4CCc5ccc(-c6cccnc6)cc5CC4)CC3)c2)no1 (stereo not drawn)
inactive: growth inhibition [1] 4% | inhibition [2] 17% | inhibition [3] -1% | outcome [5] | outcome [6] | outcome [7] | outcome [8]
active: growth inhibition [4] 98%

COc1cc(C)nc2ccc(NC(=O)Nc3ccc([N+](=O)[O-])cc3C)cc12
active: growth inhibition [1] 52% | growth inhibition [4] 90%
inactive: inhibition [2] 10% | inhibition [3] -5% | outcome [5] | outcome [6] | outcome [7] | outcome [8]

CS(=O)(=O)CCNCc1nc(-c2ccc3c(=O)[nH]cnc3c2)cs1
inactive: inhibition [3] 0% | outcome [5] | outcome [6] | outcome [7] | outcome [8]
active: growth inhibition [1] 96% | inhibition [2] 81% | growth inhibition [4] 86%

CC(C)c1sc(N2CCN(C)CC2)nc1C(=O)NCCc1ccc(Cl)c(Cl)c1
active: growth inhibition [1] 79% | growth inhibition [4] 98%
inactive: inhibition [2] 10% | inhibition [3] -2% | outcome [5] | outcome [6] | outcome [7] | outcome [8]

CC1(C)N=C(N)N=C(N)N1OCc1cc2ccccc2cc1CON1C(N)=NC(N)=NC1(C)C
inactive: inhibition [2] 0% | inhibition [3] -5% | outcome [5] | outcome [6] | outcome [7] | outcome [8]
active: growth inhibition [1] 51% | growth inhibition [4] 92%

COc1ccc2c(NN=Cc3ccc(Cl)cc3)ccnc2c1
active: growth inhibition [1] 100% | growth inhibition [4] 101%
inactive: inhibition [2] 8% | inhibition [3] 5% | outcome [5] | outcome [6] | outcome [7] | outcome [8]

CC(C)CNCc1cccc(-c2cccc(CN(CCN(C)C)C(=O)NCCc3ccccc3)c2)c1
inactive: inhibition [3] -4% | outcome [5] | outcome [6] | outcome [7] | outcome [8]
active: growth inhibition [1] 83% | inhibition [2] 84% | growth inhibition [4] 99%

O=C(/C=C/c1ccc(Cl)c(Cl)c1)NCCCCCN1CCC(NC(=O)Nc2ccc(C(F)(F)F)cc2)CC1
active: inhibition [2] 58% | growth inhibition [4] 94%
inactive: growth inhibition [1] 34% | inhibition [3] 3% | outcome [5] | outcome [6] | outcome [7] | outcome [8]
